Screening data as filed in PubChem.
Many of the other results were omitted from the sample, so hits are more common in it than they were.
KDM5B inh: blocks human KDM5B histone demethylase activity; Potency, µM (top dose mostly 57.7 µM), hits mostly inhibitors; AID 1347165; KDM5B demethylase, FDH-coupled NADH fluorescence (FDH is formaldehyde dehydrogenase); hit rate 2.6% among 220,000; active means well fitted inhibition curve with a large enough effect; further: nearly all actives have a fitted effect of over 70% in size
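Measured: NADH fluorescence change, 30 min, RT. System: KDM5BΔAP 200 nM final, H3K4me3 peptide, α-KG, Fe(II), ascorbate, NAD⁺ plus FDH, pH 7.5 HEPES. Compounds: titrated, 10 min pre-incubation with enzyme.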
Hits are given with their value; - = inactive.

SMILES	KDM5B inh
COCCNC(=O)c1noc(-c2ccc[nH]c2=O)n1	28µM
O[C@@H]1C[C@@H](c2nc(Cc3ccc(F)cc3Cl)no2)N(Cc2cccs2)C1	-
O=C(CNC(=O)c1ccc(Cl)cc1)OCc1cc(=O)n2nc(C3CC3)sc2n1	-
COc1cccc(CNC(=O)c2c[nH]c3ncccc23)c1	-
Cc1[nH]c(-c2ccccc2)nc1C(=O)N1CCCC[C@H](N(C)C)C1	-
COc1ccc(-n2c(=O)c3ccccc3n(CC(=O)Nc3cccc(OC)c3)c2=O)cc1	-
NC(=O)Cc1c[nH]c2ncc(-c3ccccc3F)cc12	35µM
O=Cc1cc(Cl)c(O)c(Cl)c1	-
CNC(=O)c1ccc2c(c1)C1(CCN(CC3CC3)C1)CN2Cc1ccccc1 (stereo not given)	35µM
O=C(C1CCOCC1)N1CC(Oc2cccc(-c3nc(-c4ccccc4)no3)c2)C1	-
C=CCN(c1ccccc1C(=O)O)S(=O)(=O)c1ccc(NC(=O)OC)cc1	-
COc1ccc(C(CNC(=O)c2cc(-c3cccs3)on2)N2CCOCC2)cc1 (stereo not given)	-
COCc1nc2nccc(-c3cc(OC)c(OC)c(OC)c3)n2n1	-
Cc1ccc(NS(=O)(=O)c2cc(-c3ccc4nnc(C)n4n3)ccc2C)cc1	-
COCCN(C)C[C@@H]1CN(C(=O)c2nc(-c3ccccc3)[nH]c2C)C[C@@H]1CO	-
CCOc1ccc(NC(=O)C2CCCN2C(=O)NC2CCCCC2)cc1 (stereo not given)	-
CN1Cc2c(cc(N3CCOCC3)nc2-c2cccc(N[S+](C)(=O)[O-])c2)C1=O	35µM
Cc1ncccc1C(=O)N[C@@H]1CN(Cc2ccccc2)C[C@H]1CN(C)C	-
N/C(CCS(=O)(=O)c1ccc(Cl)cc1)=N\OC(=O)c1ccc(Cl)cc1	-
CN(C(=O)c1ccc2c(c1)NC(C)(COc1cccnc1)CO2)c1ccccc1 (stereo not given)	-
COCCNC(=O)CN(C)C(=O)c1cc(-c2ccc(Cl)cc2)nc2ccccc12	-
COc1cccc(NC(=O)NC(CCSC)C(=O)O)c1 (stereo not given)	-
COc1ccccc1-c1nc2nccc(-c3ccc(Cl)cc3)n2n1	32µM
Cc1ccc(C)c(N2CCN(C(=O)c3noc(-c4ccc[nH]c4=O)n3)CC2)c1	28µM
CC(C)[C@H](NC(=O)c1c(F)cccc1F)C(=O)O	-
SMILES	KDM5B inh
CCOc1nccnc1NC1CCN(C(=O)C2CCCO2)CC1 (stereo not given)	28µM
CC(=O)c1ccc(OC(=O)c2c(-c3ccccc3Cl)noc2C)cc1	-
O=C(NCC1CNCCOC1)NC1CCCCC1 (stereo not given)	-
O=C(CC1CCCN(c2cn[nH]c(=O)c2)C1)N1CCC(Cc2ccccc2)CC1 (stereo not given)	-
CC(C)CNc1ccc2c(n1)C(C)(C(=O)NC(C)C)CN(Cc1ccccc1)C2 (stereo not given)	-
Cn1c(=O)c2c(nc(SCC(N)=O)n2Cc2ccc(Cl)cc2)n(C)c1=O	-
COc1ccc([C@H]2C[C@@H](O)[C@@H](O)[C@@H]2NCc2cnn(C)c2)cc1	-
Cc1ccc(C)c(SCC(=O)Nc2ccc(S(=O)(=O)Nc3ncccn3)cc2)c1	-
CCn1ccc(C(=O)N2CCC(Oc3ccccc3)C2)n1 (stereo not given)	-
Cc1nn(-c2ccccc2)c(C)c1CN1CCC2(Cc3ccccc3CNC2=O)C1 (stereo not given)	-
Cc1ccc(C(=O)c2sc(Nc3cccc(Br)c3)nc2N)cc1	-
O=C(COc1ccccc1Cl)c1ccccc1	-
CCc1noc(-c2ccn3c(CNC(=O)c4cc(F)cc(F)c4)nnc3c2)n1	25µM
O=C(NC[C@H]1Cn2c(-c3ccc(F)cc3)cnc2CO1)NC1CCCCC1	-
CCc1cccc2c(C(CC(=O)NCc3ccco3)c3ccc(C)cc3)c[nH]c12 (stereo not given)	28µM
COCCNC(=O)c1cc(-c2ccccc2Cl)nc2ccccc12	-
COc1ccc(Cl)cc1NC(=O)Cn1c(N2CCOCC2)nc(C)cc1=O	-
CC1(CCCCc2ccccc2)COc2ccc(C(=O)Nc3cccnc3)cc2N1 (stereo not given)	28µM
CCc1nn(-c2ccccc2)c(Oc2ccccc2OC)c1CCC(=O)NCCOC	-
O=C(c1cc(C2CC2)nc2onc(C3CCCN3)c12)N1CCCCC1 (stereo not given)	-
COc1ccc(C(=O)NCc2nnc3ccc(-c4ccc(C)c(C)c4)nn23)cc1OC	-
Cc1c(C(=O)N2CCOCC2)cnn1-c1ccccc1F	-
COc1ccc(C)cc1NC(=O)CN1C(=O)C(c2ccccc2)=NC12CCCC2	-
CCOc1cc(CNCCSc2nnnn2-c2ccccc2)cc(Cl)c1OC	-
COc1ccc(-c2noc(-c3cccn3CC(=O)Nc3ccccc3OC)n2)cc1F	-
COc1cccc(-c2ccc(N3CCCCCC3)nn2)c1OC	-
Cc1ccc(CN2CC[C@H](c3nnc(-c4ccco4)o3)C2)o1	-
CC(=O)c1ccc(NC(=O)N2C[C@@H]3C[C@H](C2)c2ccc(NC(=O)CN(C)C)c(=O)n2C3)cc1	-
COc1cc(F)ccc1-c1ccnc2nc(Cc3ccc(F)cc3)nn12	28.2µM
O=C(CCc1cn2ccccc2n1)N[C@H]1[C@@H]2CCO[C@@H]2[C@@H]1C1CCCC1	28µM
